Test in all cases: PBM binding z-score (relative to random genomic background probes); higher = stronger binding; sequences stand for … in GC…GCGATTGACAGCGTAGAATGAAGG
In assay [1] the test system is FXR:RXRa (NR concentration 270 nM, RXRa partner concentration 90 nM). The procedure, abridged:
(§1)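 Antibodies against each partner of ligand-free nuclear receptor dimers (one per run) detected binding on custom Agilent 4×180K protein-binding microarrays after 1 h incubation. The double-stranded probes had 34-nt variable regions carrying direct-repeat seeds, single-nucleotide variants, half-site ablations and random human genomic background sequences. Binding z-scores, from regression-normalized fluorescence, use the random background probes as reference.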

The subject of assay [2] is LXRa:RXRa (NR concentration 270 nM, RXRa partner concentration 90 nM). The gist of the method:
as §1

The subject of assay [3] is LXRa homodimer (NR concentration 270 nM). The gist of the method: as §1
The test system of assay [4] is LXRb:RXRa (NR concentration 270 nM, RXRa partner concentration 90 nM). The gist of the method: as §1
Assay [5] concerns LXRb homodimer (NR concentration 270 nM). The procedure, abridged: as §1
The test system of assay [6] is PPARa:RXRa (NR concentration 270 nM, RXRa partner concentration 90 nM). The procedure, abridged: as §1
Assay [7] has as its system PPARg:RXRa (NR concentration 180 nM, RXRa partner concentration 90 nM). The gist of the method: as §1
Assay [8] has as its system PPARg:RXRa 270nM:90nM, anti-RXR (NR concentration 270 nM, RXRa partner concentration 90 nM). The procedure, abridged:
as §1

The subject of assay [9] is PPARg:RXRa 30nM:10nM, anti-RXR (NR concentration 30 nM, RXRa partner concentration 10 nM). The gist of the method:
as §1

The test system of assay [10] is PPARg:RXRa 90nM:30nM, anti-RXR (NR concentration 90 nM, RXRa partner concentration 30 nM). The procedure, abridged: as §1
The subject of assay [11] is PPARg:RXRa DBDmut IVT, anti-RXR (DBD mutation: RXRa K156A/R161A, NR concentration 270 nM, RXRa partner concentration 90 nM). The gist of the method:
as §1

Assay [12] deals with PPARg:RXRa IVT, anti-PPARg (NR concentration 270 nM, RXRa partner concentration 90 nM). The gist of the method:
as §1

Assay [13] deals with PPARg DBDmut:RXRa IVT, anti-PPARg (DBD mutation: PPARg1 K132A/R137A, NR concentration 270 nM, RXRa partner concentration 90 nM). The procedure, abridged:
as §1

In assay [14] the test system is PPARg DBDmut IVT, anti-PPARg (DBD mutation: PPARg1 K132A/R137A, NR concentration 270 nM). The procedure, abridged:
as §1

The subject of assay [15] is PPARg homodimer (NR concentration 180 nM). The gist of the method: as §1
The test system of assay [16] is PXR:RXRa (NR concentration 270 nM, RXRa partner concentration 90 nM). The gist of the method: as §1
Assay [17] relates to PXR homodimer (NR concentration 270 nM). The gist of the method: as §1
The test system of assay [18] is RARa:RXR (NR concentration 270 nM, RXRa partner concentration 90 nM). The gist of the method: as §1
Assay [19] has as its system RARa homodimer (NR concentration 270 nM). The procedure, abridged: as §1
Assay [20] relates to RARb:RXRa (NR concentration 270 nM, RXRa partner concentration 90 nM). The procedure, abridged: as §1

Consider CCTTACGGGTCGAGGTTATAGCACGGGTGGTACG, for which the PBM binding z-score is 1.26 in assay [1]; 1.27 in [2]; -0.211 in assay [3]; 0.916 in [4]; -0.417 in [5]; 2.42 in [6]. In addition, the PBM binding z-score in [7] was 0.822; in [8] it was 1.01; in assay [9], -0.146; in assay [10] it was 0.242; in [11], -0.517; in [12], 0.508. The PBM binding z-score in assay [13] was -0.109; in [14], -1.51; in assay [15] it was 1.53; in assay [16], 1.11; in [17], 0.209; in assay [18], 1.61. For the same sequence, the values for the PBM binding z-score in [19] and in [20] were -0.219 and 1.97, respectively.
Turning to ATATGTAGGTTACATCCGGGTCATTCATGCTATG, the PBM binding z-score in [1] amounted to 2.21; in assay [2], 4.15; in [3] it was 1.59; in [4], 3.05; in assay [5], 0.928; in [6] it was 4.55. Also, the PBM binding z-score in assay [7] was 6.16; in assay [8], 5.07; in assay [9] it was 2.55; in assay [10], 4.45; in [11], 7.49; in assay [12], 7.53. Also, the PBM binding z-score was found to be 5.06 in assay [13]; 3.54 in assay [14]; 3.61 in assay [15]; 3.79 in assay [16]; 1.66 in [17]; 3.83 in [18]. For the same sequence, the results for the PBM binding z-score in assay [19] and in assay [20] were 1.2 and 2.23, respectively.
Turning to TCTTGTAGATCAGCATGTTAAGAAAGCTGGCCAA, the PBM binding z-score in assay [1] is 0.0411; in [2], 0.107; in assay [3] it was -0.479; in assay [4], 0.0271; in [5], -0.503; in assay [6], 0.231. In addition, the PBM binding z-score in [7] is -0.371; in assay [8], 1.52; in [9] it was 2.44; in assay [10] it was 2.19; in assay [11], 1.61; in [12], -0.0359. Also, the PBM binding z-score was -0.2 in assay [13]; 0.837 in assay [14]; -0.198 in assay [15]; 0.127 in [16]; -0.264 in assay [17]; 0.0601 in assay [18]. Also, the results for the PBM binding z-score in [19] and in assay [20] were -0.0517 and -0.19, respectively.
CGTCCAAGGCCAGAGAGGTCAGTGAATGCCGAGT: the PBM binding z-score is 1.34 in assay [1]; 1.44 in assay [2]; 0.491 in [3]; 1.74 in [4]; -0.859 in assay [5]; 2.28 in assay [6]. The PBM binding z-score was 0.0517 in assay [7]; 0.653 in assay [8]; -0.871 in assay [9]; -0.148 in assay [10]; 0.239 in assay [11]; 0.381 in [12]. The PBM binding z-score in assay [13] was -0.198; in assay [14] it was -1.31; in [15], 0.821; in assay [16] it was 3.1; in [17], 3.64; in assay [18], 2.39. The PBM binding z-score in [19] is -0.0907; in [20] it was 3.41.
On to TGAATGAGGTTATAAGATCACGGAACGTTGCAAA, for which the PBM binding z-score in assay [1] was 1.72; in assay [2], 1.49; in assay [3], -0.0904; in assay [4], 1.48; in [5], -0.205; in [6] it was 3.21. The PBM binding z-score in assay [7] was determined as 2.15; in assay [8], 2.44; in assay [9], 1.12; in assay [10], 2.05; in assay [11], 0.939; in [12], 2.19. In addition, the PBM binding z-score came to 1.02 in [13]; 1.32 in assay [14]; 0.335 in [15]; 1.43 in assay [16]; 0.182 in [17]; 2.09 in [18]. The PBM binding z-score in assay [19] stood at 0.409; in assay [20], 1.5.
For ACTTACGGGTCAACGAGGTTATAGAACGCGTATA, the PBM binding z-score in assay [1] amounted to 6.52; in assay [2], 5.29; in [3], 0.693; in assay [4] it was 4.56; in [5] it was 0.433; in assay [6], 5.87. Further, the PBM binding z-score in assay [7] is 5.23; in assay [8], 5.55; in [9], 2.2; in assay [10], 4.21; in assay [11], 3.53; in assay [12] it was 4.42. In addition, the PBM binding z-score turned out to be 1.71 in assay [13]; 1.43 in assay [14]; 1.66 in assay [15]; 5.08 in assay [16]; 2.8 in [17]; 4.99 in assay [18]. The PBM binding z-score in assay [19] was 0.996; in [20], 4.35.
Consider CCTAGTTGGTCATGGTCACACACGCTATAGGTAC, for which the PBM binding z-score in [1] is -0.0474; in assay [2], 0.0849; in [3], 0.431; in [4] it was 0.71; in assay [5] it was 0.175; in assay [6], 0.348. For the same sequence, the PBM binding z-score in assay [7] came to 1.04; in assay [8] it was 0.761; in assay [9] it was 0.167; in assay [10] it was 0.467; in assay [11] it was 1.53; in assay [12] it was 1.72. Besides, the PBM binding z-score in assay [13] was 0.378; in [14], 0.935; in [15] it was 0.845; in assay [16], 0.223; in [17], 0.732; in [18] it was 0.207. Also, the PBM binding z-score in [19] turned out to be 1.39; in assay [20] it was 1.46.

The record behind these values is the supplement of paper PMC6555819.
